39 molecules from ChEMBL document CHEMBL3988442, “University of Dundee, Small-Polar-MMV Screening Library” (2021) can be followed below.

The structures appear in SMILES notation.

The target in the assay is AMP-activated protein kinase, AMPK (Homo sapiens) (UniProt P54646+O43741+P54619+Q9UGJ0+Q9Y478+Q13131+Q9UGI9). Description: AMP-dependent Kinase enzyme assay. An in vitro enzyme assay that detects ADP turnover that is directly proportional to AMPK activity. This uses naive AMPK that is activated during the assay with MK-8722. The note with it: 30 µM. In kind it is functional. Further details: scale not given: direction of the effect not stated beside the values.
As for `O=C(COC1CCCC1)NCc1ccc(O)c(F)c1`, the Percent Effect is 8.07%.
Then `Cc1noc(CCNC(=O)C2CSCN2C(=O)C2CCCC2)n1` (centres undefined), with 3.34%; and `CCCNc1ncc(CN2CCC3(CCNC(=O)CC3)CC2)cn1`, with -1.43%.
Then `COc1cccc(CN(C)Cc2c(C)noc2C)c1OC`, with 18.1%.
For `Cc1cc(-n2cccn2)ccc1CN1CCOCC(CN(C)C)C1` (centres undefined), the Percent Effect is -0.486%.
As for `COC(=O)N1CCCCC1C(=O)N1CCN(c2cccnc2)CC1` (centres undefined), the Percent Effect was -4.3%.
Then `CNC(=O)C1CCCN(C(=O)c2cncs2)C1` (centres undefined), with 4.55%; and `COc1c(C2CCCN2C(=O)c2ccc(C(N)=O)s2)c(C)nn1C` (centres undefined), with -4.26%.
As for `CCc1c(C(=O)Nc2ccc(F)c(C(=O)NC)c2)cnn1CC(C)C`, the Percent Effect worked out at 11.4%.
Next, `CCc1nc(C)c(CC(=O)N2CCC3(CC2)OCCCC3OC)c(=O)[nH]1` (centres undefined): -123%; `Cc1ccc(-c2cc(C(=O)NCC3CCOC3)n[nH]2)s1` (centres undefined): -4.75%.
Regarding `Cc1nccn1-c1nccnc1C1CCCN(C)C1` (centres undefined), the Percent Effect is 1.28%.
Then `COC(CNC(=O)c1ccc(NC(C)=O)cc1)c1cccc(Cl)c1` (centres undefined), with 1.2%; and `CC(c1nnc(-c2ccccc2)o1)N1CCC(Nc2ccccc2)CC1` (centres undefined), with 4.64%; and `Cc1cnn(C2CN(CCCOc3ccc(C#N)cc3)C2)c1`, with -0.666%.
For the molecule `CNC(=O)C1CN(C(=O)Cc2ccc(OC)cc2)Cc2cn(C)nc21` (centres undefined), the Percent Effect was -3.48%.
For the molecule `Cc1cc(N2CCC3(CCCN(CCO)C3=O)C2)nc2ccccc12` (centres undefined), the Percent Effect came out at 9.84%.
Next, `CNCc1cn(C2CCN(C(=O)NCc3ccco3)CC2)nn1`: 0.812%.
Then `Cc1cc(-c2ccnn2C)nc(C2CCN(S(C)(=O)=O)CC2)n1`, with 9.22%; and `Cc1cc(CNCC2CNc3ccnn3C2)no1` (centres undefined), with -2.57%; and `Cn1ccc(NC(=O)CN2CCN(C3CCCC3)C(=O)C2)n1`, with 4.97%.
As for `Cc1ncsc1C(=O)NCCCN1CCCCCC1=O`, the Percent Effect was -10%.
Then `COc1ncc(NCc2ccc(C#N)cc2)cc1C(N)=O`, with 2.92%.
For the molecule `CCS(=O)(=O)NCC(=O)N1CCC(c2cc3ccccc3[nH]2)CC1`, the Percent Effect is 6.95%.
Consider `CN(Cc1csc(-c2cccs2)n1)CC(O)CO` (centres undefined), for which the Percent Effect came to 5.86%.
Next, `O=C(NC1CCCN(Cc2c(F)cccc2F)C1)c1cnccn1` (centres undefined): 6.06%; `O=C1[C@@H]2C[C@H](O)CCN2C(=O)CN1CCSc1ccccn1`: -5.57%.
`Cc1nn2cccnc2c1C(=O)NCc1ccccc1OC1CCC1`: the Percent Effect is 6.53%.
As to `Cc1noc(C)c1CC(=O)N1CCCC(n2ccnc2C)C1` (centres undefined), the Percent Effect was -4.43%.
Then `OCCC1CCN(c2ccnc3ccsc23)C1` (centres undefined), with 1.38%; and `O=C(NCc1ccco1)N1CCOC(c2ccccc2Cl)C1` (centres undefined), with 3.01%; and `CCc1ncc2c(n1)CN(c1cc(N3CCN(C)CC3)nc(N)n1)C2`, with -137%.
Next, `CC(O)c1cnn(-c2ccccc2)c1` (centres undefined): 12.6%; `COc1ccc(OC2CCN(C(=O)c3ccc(C(C)=O)s3)CC2)cc1`: -2.68%; `CCCc1nc(C(=O)N2CCn3nc(C(=O)OC)cc3C2)cs1`: 1.42%.
Then `CN(CC(O)C(F)(F)F)C(=O)Nc1cccc(C(F)F)c1` (centres undefined), with -0.316%; and `CC1(C(N)=O)CN(S(=O)(=O)c2cccc(F)c2)CCO1` (centres undefined), with 3.77%; and `OC(CNCCc1nnc2ccccn12)c1ccc(F)c(F)c1` (centres undefined), with 14.5%.
Consider `CC(C)NC(=O)C1(Cc2ccccc2-c2ccccc2)CCCNC1` (centres undefined), for which the Percent Effect was found to be 13.9%.
